These results are taken from PubChem BioAssay AID485317 (Broad Institute, 2010).

The whole screen tested about 290,000 compounds, of which about 11,000 (3.8%) were called active. The sample as a whole holds a higher share of actives than the screen did. A number with no mark means an inactive call.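 How the source made its calls: active means mean replicate inhibition above about 79%, with every replicate also reaching it (limit read from the data); inconclusive means only one of the two criteria met; inactive means mean below limit and not every replicate reaching it.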

Chain of FAD-linked sulfhydryl oxidase ALR (Homo sapiens) (P55789 whole entry, looked up): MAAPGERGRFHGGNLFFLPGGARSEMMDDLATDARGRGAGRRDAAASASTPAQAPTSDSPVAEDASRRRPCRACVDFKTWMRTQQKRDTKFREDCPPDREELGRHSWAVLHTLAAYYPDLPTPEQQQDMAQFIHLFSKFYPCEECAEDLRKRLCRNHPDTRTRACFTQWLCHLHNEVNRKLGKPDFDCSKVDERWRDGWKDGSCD

This test has as its target FAD-linked sulfhydryl oxidase ALR (Homo sapiens) (UniProt P55789). Description: ALR-catalysed DTT oxidation blockers – biochemical, H2O2 detection, HRP-luminol luminescence, single point, primary screen (AID 485317). Conditions: purified ALR, active compounds read high, concentration not given here.
For `CCOc1ccc(C(C)=O)cc1COC(=O)CN1C(=O)NC2(CCCC2)C1=O`, the inhibition was -0.483%.

On to `COCCNC(=S)N/N=C/c1c(C)[nH]c2ccccc12`, for which the inhibition is 98% (active).

In the case of `O=C(C1Cc2ccccc2CN1C(=O)c1ccco1)N1CCN(c2ccccc2)CC1` (stereo not drawn), the inhibition is 50.3%.

On to `C=CCSc1nnc(N2C(=O)C(O)=C(C(=O)c3ccco3)C2c2ccc(F)cc2)s1` (stereo not drawn), for which the inhibition was 98% (active).

For the molecule `CCOC(=O)N1CCN(CC(=O)c2c(C)[nH]c3ccccc23)CC1`, the inhibition is -13%.

For `COc1cccc(NC(=O)CN(C)C(=O)CSC(=S)N2CCCC2)c1`, the inhibition was -14.6%.

Consider `CCC(C)N(C(=O)CSc1nnnn1-c1ccccc1OC)C1CCS(=O)(=O)C1` (stereo not drawn), for which the inhibition was 1.16%.

On to `Cc1ccc(-n2c(-c3ccc(Cl)cc3)n[nH]c2=S)cc1`, for which the inhibition is -1.26%.

Consider `Cc1ccc(NC(=O)C(C)OC(=O)Cc2c[nH]c3ccccc23)cc1S(=O)(=O)N1CCOCC1` (stereo not drawn), for which the inhibition is -3.03%.

For `COc1ccc(C(=O)NC(=S)NC2CCCCC2)cc1`, the inhibition is 3.44%.

For the molecule `O=C(CN1C(=O)NC2(CCOc3ccccc32)C1=O)NCc1ccc(F)cc1` (stereo not drawn), the inhibition is -3.27%.

With `COc1ccc(OCC(=O)N2CCN(C(=O)c3cccs3)CC2)cc1`, the inhibition was -3.05%.

For the molecule `Cc1ccc(C(=O)CSc2nnc(Cn3nnc4ccccc43)n2C)cc1`, the inhibition is 39.7%.

With `CN(CC(=O)Nc1ccc(Cl)c(C(F)(F)F)c1)C(=O)CCC(=O)c1ccccc1`, the inhibition is -3.88%.

Take `CCN(CC)c1ccc2oc(=O)c(C)nc2c1`: the inhibition is 96.5% (active).

Turning to `COc1ccccc1NS(=O)(=O)c1ccc(C(=O)N2CCN(c3ccccc3O)CC2)cc1`, the inhibition was 30.3%.

Turning to `Cn1c(Nc2cccc(Cl)c2)nc2ccccc21`, the inhibition is 10.5%.

`O=C(O)c1cccc(S(=O)(=O)N2CC=C(c3ccccc3)CC2)c1`: the inhibition is 3.35%.

On to `COc1ccc(C(=O)N/N=C2\CCS(=O)(=O)c3ccc(F)cc32)cc1OC`, for which the inhibition is -0.529%.

In the case of `O=C1CC[C@H](O)CCN1[C@H](CSc1ccc(Br)cc1)Cc1ccccc1`, the inhibition was 11.4%.

On to `O=C(NCCN1CCOCC1)c1cccc(S(=O)(=O)Nc2ccc(F)cc2)c1`, for which the inhibition is -5.52%.

Turning to `CNC(=O)CN1C(=O)c2ccccc2S1(=O)=O`, the inhibition was 96.2% (active).

Take `Cc1[nH]n(C(N)=S)c(=O)c1N=Nc1ccc(Cl)cc1Cl`: the inhibition is 96.2% (active).

With `CCn1nc(C(=O)NNC(=O)C2CSC3(C)CCC(=O)N23)c2ccccc2c1=O` (stereo not drawn), the inhibition was -0.847%.

As to `CCOC(=O)CSC1=C(C#N)C(c2sccc2C)CC(=O)N1` (stereo not drawn), the inhibition was 2.21%.

Turning to `COc1ccccc1N1CCN(C(=O)c2cc3c(-c4ccc(Cl)cc4)nn(C)c3s2)CC1`, the inhibition was -109%.

For `O=C(NCCS(=O)(=O)N1CCN(c2ccc(F)cc2)CC1)c1ccc2c(c1)OCO2`, the inhibition was 1.71%.

Consider `COc1ccc(N2CCN(C(=O)CNC(=O)c3ccc(Br)o3)CC2)cc1`, for which the inhibition was 94% (active).

On to `CCOc1cc(-c2nc3cc(C)ccn3c2NCC2CCCO2)ccc1O` (stereo not drawn), for which the inhibition is 99.6% (active).

Take `CC(C)NC(=O)c1ccccc1S(=O)c1ccccc1C#N` (stereo not drawn): the inhibition is 99.6% (active).

Consider `Cc1ccc(S(=O)(=O)N(C)c2ccc(OCC(=O)OCC(=O)N(CC#N)c3ccccc3)cc2)cc1`, for which the inhibition was -18.6%.

For `COc1cc(N=Cc2c(O)c3ccccc3oc2=O)c(OC)cc1Cl`, the inhibition was -4.24%.

As to `Cc1nonc1C(=O)N/N=C/c1ccc(O)cc1`, the inhibition is 99.2% (active).

`O=C(Nc1sc2c(c1C(=O)O)CCC2)c1ccccc1F`: the inhibition is 98.3% (active).

With `Cc1[nH]c2ccccc2c1C(=O)C(C)Sc1nnc(C2CC2)o1` (stereo not drawn), the inhibition was -3.37%.

`OCC[C@H]1C[C@@H](O)[C@H](O)[C@@]2(OCCc3ccccc32)O1`: the inhibition was -5.81%.

Consider `N#Cc1cc([N+](=O)[O-])ccc1NC(=O)COC(=O)c1cnccn1`, for which the inhibition was -7.67%.

Consider `S=C(NCc1ccco1)NCc1ccccc1Cl`, for which the inhibition is -9.19%.

On to `COc1cc(OC)c(N2CC(C(=O)Nc3cc(Cl)ccc3N3CCOCC3)CC2=O)cc1Cl` (stereo not drawn), for which the inhibition is -7.16%.

With `CCN(CC(=O)Nc1ccc(OC)cc1)C(=O)c1ccc(=O)n(Cc2ccccc2)n1`, the inhibition is 0.415%.

Consider `Cc1c(C(=O)NNC(=O)c2ccncc2)oc2ccccc12`, for which the inhibition is 2.8%.

Turning to `O=C(NCCc1ccco1)c1ccc(OCc2cn3ccccc3n2)cc1`, the inhibition is -0.605%.

Turning to `C=CC[C@H](CC(=O)OC(C)(C)C)C(=O)OC[C@H]1CCCN1C(=O)[C@H](CC=C)CC(=O)N(CCO)Cc1ccccc1`, the inhibition was -5.27%.

On to `Nc1nc(SCC(=O)NN(c2ccccc2)c2ccccc2)n[nH]1`, for which the inhibition is 87.6% (active).

As for `Cc1nn(C)cc1C(=O)c1ccccc1`, the inhibition is -7.74%.

As for `COC(=O)c1c(NC(=O)C2CC(C)=C(C)CC2C(=O)O)sc2c1CCCCC2` (stereo not drawn), the inhibition is 94.2% (active).

Regarding `O=C(Nc1ccc(F)cc1)N1CCCC(c2nc3c(nnn3Cc3ccccc3Cl)c(=O)[nH]2)C1` (stereo not drawn), the inhibition is -24.5%.

On to `CC(=O)c1c(C)[nH]c(C(=O)N2CCN(S(=O)(=O)c3ccc(F)c(F)c3)CC2)c1C`, for which the inhibition is -0.525%.

As to `CCOC(=O)Cc1csc(NC(=O)C(C)(C)C)n1`, the inhibition is -0.763%.

As for `O=C(/C=C(O)/C=C/c1ccc(O)cc1)/C=C/c1ccc(O)cc1`, the inhibition is -0.191%.

`COc1ccc(-c2nn(-c3ccccc3)cc2/C=C2/SC(=S)N(CCCC(=O)O)C2=O)c(C)c1`: the inhibition was 3%.

As for `Cc1ccc(-c2nc(CS(=O)(=O)CC(=O)NCc3ccc4c(c3)OCO4)c(C)o2)cc1`, the inhibition is -0.75%.

`COc1ccc(S(=O)(=O)N(C)C[C@H]2Oc3ccc(NS(=O)(=O)c4cccs4)cc3CC(=O)N([C@H](C)CO)C[C@H]2C)cc1`: the inhibition was -0.0995%.

On to `Nc1cccnc1Sc1ccccc1`, for which the inhibition was -14.3%.

On to `Cc1cc(C(=O)CC#N)c(C)n1-c1c(C)n(C)n(-c2ccccc2)c1=O`, for which the inhibition is 14.7%.

In the case of `CN(CC(=O)Nc1ccc(F)c(F)c1F)C(=O)Cn1cnc2c1c(=O)n(C)c(=O)n2C`, the inhibition is -6.05%.

As for `Cc1cc(NC(=O)COC(=O)/C=C/c2ccc(C)o2)no1`, the inhibition was -2.34%.

With `CC(C)CCNc1nc(N2CCCC2)c2c(c1C#N)CCN(C)C2`, the inhibition was 89.2% (active).

Take `CCC(O)CNc1nc(-n2nc(C)cc2C)nc2sc3c(c12)CC(C)(C)OC3` (stereo not drawn): the inhibition is -2.25%.

For the molecule `Cc1cccc(-n2cnc(C(=O)NNC(=S)Nc3ccccc3)c2)n1`, the inhibition is 47.8%.

`COc1ccc(C)cc1NC(=O)c1cc(-c2ccccc2)nc2c1cnn2C(C)C`: the inhibition is -1.17%.

Turning to `O=C(NCCC1CCCCN1S(=O)(=O)c1ccc(F)cc1)C(=O)NC1CC1` (stereo not drawn), the inhibition was -2.2%.

For `Cc1ccc(C(=O)OCC(=O)N2CC(C)CC(C)C2)cc1S(=O)(=O)N1CCCCC1` (stereo not drawn), the inhibition is -62.3%.

Take `O=C(O)c1ccccc1NC(=O)c1ccccc1-c1ccccc1C(=O)O`: the inhibition was -5.64%.

Regarding `CCn1c(CN2C(=O)CSc3ccccc32)n[nH]c1=S`, the inhibition was 91.7% (active).

On to `CN(C(=O)CSc1nnc(-c2ccc3c(c2)OCO3)o1)C1CCS(=O)(=O)C1` (stereo not drawn), for which the inhibition is -1.02%.

Regarding `CCN(CC)c1ccc(NC(=O)CN2CCN(c3ccccn3)CC2)cc1`, the inhibition is 99.3% (active).

As for `COc1ccc(C(=O)NCc2nnc(SCC(=O)Nc3cccc(OC)c3)o2)cc1`, the inhibition was -14.1%.
